Reference: PubChem BioAssay (EPA / NIEHS)
Inconclusive results are not listed. Some structures have more than one record in an assay (separate samples or runs), and their calls can disagree. Active and inactive are the calls of the source. Rule for the calls: active = hit-call score of the fitted dose curve at least 0.9, where 1 is the maximum; inconclusive = response in the unintended direction; inactive = score below 0.9.

Test: TOX21_p53_BLA_p2_viability: Viability Assessment in the Tox21 HCT-116 p53 Agonism Beta-lactamase Assay, Phase 2 (AID 2283591);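 note: compound exposure lasted 16 h at 37 °C; actives lower the ATP signal meaning cytotoxicity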
Procedure, shortened: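 HCT116 p53-bla cells, 4000/well, dosed after 5 h plating (217-fold dilution of DMSO stocks) and incubated 16 h at 37C. Viability taken as cellular ATP by CellTiter-Glo luminescence after 30 min RT; signal loss marks cytotoxicity.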
In the case of `CC1=CCC2CC1C2(C)C` (stereo not given), the outcome is reported as “inactive”. For `CC(C)(CO)COC(=O)C(C)(C)CO`, the outcome was “inactive”. For `C=C(C)C(=O)OCCOC(=O)C(=C)C`, the outcome was “inactive”. With `Nc1ccnc(=O)[nH]1` the outcome was “inactive”. For `CCOC(=O)c1ccccc1C`, the outcome was “inactive”. For `CCCCCCCC(=O)OCC(COC(=O)CCCCCCC)OC(=O)CCCCCCC`, the outcome was “inactive”. For `CC(C)COC(=O)CC(C(=O)OCC(C)C)S(=O)(=O)O` (stereo not given), the outcome was “inactive”. In the case of `Cc1ccccc1CCO`, the outcome is reported as “inactive”. For `CCCC1CCCC(=O)O1` (stereo not given), the outcome was “inactive”. For `O=C(O[C@@H]1Cc2c(O)cc(O)cc2O[C@@H]1c1cc(O)c(O)c(O)c1)c1cc(O)c(O)c(O)c1`, the outcome was “inactive”. For `CCOC(=O)c1ccc(C)cc1`, the outcome was “inactive”. In the case of `CC(C)c1cc(C(C)C)cc(C(C)C)c1`, the outcome is reported as “inactive”. With `O=C(O)C1CCC(C(=O)O)CC1` (stereo not given) the outcome was “inactive”. For `CCCC/C=C/C=C\C=O`, the outcome was “inactive”. In the case of `Cc1ccc(S(=O)(=O)N=C=O)cc1`, the outcome is reported as “inactive”. In the case of `CC(C)c1cccc(C(C)C)c1N`, the outcome is reported as “inactive”. With `CC1(C)CCC[C@]2(C)[C@H]3CC(=O)O[C@]3(C)CC[C@@H]12` the outcome was “inactive”. With `O=S(=O)(O)c1ccc(N=Nc2c(O)ccc3ccccc23)cc1` the outcome was “inactive”. For `CCCCCCOC(=O)CCCCC(=O)OCCCCCC`, the outcome was “inactive”. For `CC12CCC(CC1)C(C)(C)O2`, the outcome was “inactive”. In the case of `CC(=O)C(C)C`, the outcome is reported as “inactive”. In the case of `CCc1cccc(C)c1N`, the outcome is reported as “inactive”. With `CCCCCCCOC(=O)c1ccc(O)cc1` the AC50 was 44.8 µM (active) and the outcome was “inactive”. In the case of `C=C(C)C(=O)OCC(O)COc1ccc(C(C)(C)c2ccc(OCC(O)COC(=O)C(=C)C)cc2)cc1` (stereo not given), the AC50 is reported as 69.2 µM (active). For `C=C[Si](OCCOC)(OCCOC)OCCOC`, the outcome was “inactive”. With `O=c1c(O)c(-c2ccc(O)cc2O)oc2cc(O)cc(O)c12` the outcome was “inactive”. With `OCCCc1ccccc1` the outcome was “inactive”. For `CC(C)=CCl`, the outcome was “inactive”. With `CCCCNS(=O)(=O)c1ccccc1` the outcome was “inactive”. With `Nc1ccc(C(=O)OCCCOC(=O)c2ccc(N)cc2)cc1` the outcome was “inactive”. For `c1ccc2cnccc2c1`, the outcome was “inactive”. With `CCCCC(=O)O` the outcome was “inactive”. For `C=C1C[C@H]2[C@@H]3C=C(C)C4=CC(=O)CC[C@]4(C)[C@H]3CC[C@]2(C)[C@@]1(OC(C)=O)C(C)=O`, the outcome was “inactive”. For `CCCCOC(=O)C(C)CC` (stereo not given), the outcome was “inactive”.
